Reference: PubChem BioAssay AID1159580 (chemical genetic matrix, 2015)
Among all 5,500 compounds or so, about 2,000 (36%) were called active. Inconclusive results (about 18%) are left out. Cut-off read from the data, not from the text of the source: active = normalized growth mostly below about 0.91 (no sharp cut-off); inconclusive = no clear call, values can overlap the other calls; inactive = mostly above about 0.92. The list shows a part of the results.

Assay: chemical genetic growth profiling, strain panel (AID 1159580);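 note: tested at 20 µM; growth read once vehicle control cultures reached saturation at 30 °C; 1 = growth at the plate median or of vehicle wells; lower values mean less growth of the strain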
Settings: growth OD
[1] = S. cerevisiae deletion strains, locus YMR263W, strain SAP30, hits give low values
[2] = S. cerevisiae deletion strains, locus YNL153C, strain GIM3, hits give low values
[3] = S. cerevisiae deletion strains, locus YAL013W, strain DEP1, hits give low values
[4] = S. cerevisiae deletion strains, locus YBR229C, strain ROT2, hits give low values
[5] = S. cerevisiae deletion strains, locus YDL101C, strain DUN1, hits give low values
[6] = S. cerevisiae deletion strains, locus YDR150W, strain NUM1, hits give low values
[7] = S. cerevisiae deletion strains, locus YEL061C, strain CIN8, hits give low values
[8] = S. cerevisiae deletion strains, locus YGR078C, strain PAC10, hits give low values
[9] = S. cerevisiae deletion strains, locus YHR030C, strain SLT2, hits give low values
[10] = S. cerevisiae deletion strains, locus YHR087W, strain rtc3, hits give low values
[11] = S. cerevisiae deletion strains, locus YJL187C, strain SWE1, hits give low values
[12] = S. cerevisiae deletion strains, locus YJR043C, strain POL32, hits give low values
[13] = S. cerevisiae deletion strains, locus YJR075W, strain HOC1, hits give low values
[14] = S. cerevisiae deletion strains, locus YLR039C, strain RIC1, hits give low values
[15] = S. cerevisiae deletion strains, locus YLR058C, strain SHM2 (second series), hits give low values
[16] = S. cerevisiae deletion strains, locus YLR085C, strain ARP6, hits give low values
[17] = S. cerevisiae deletion strains, locus YLR262C, strain YPT6, hits give low values
[18] = S. cerevisiae deletion strains, locus YML094W, strain GIM5, hits give low values
[19] = S. cerevisiae deletion strains, locus YMR219W, strain ESC1, hits give low values
[20] = S. cerevisiae deletion strains, locus YNL298W, strain CLA4 (second series), hits give low values
[21] = S. cerevisiae deletion strains, locus YNL322C, strain KRE1, hits give low values
[22] = S. cerevisiae deletion strains, locus YNR030W, strain Alg12, hits give low values
[23] = S. cerevisiae deletion strains, locus YPL055C, strain LGE1, hits give low values
[24] = S. cerevisiae deletion strains, locus YPL241C, strain CIN2, hits give low values
[25] = S. cerevisiae deletion strains, locus YPR135W, strain CTF4, hits give low values

Measured: normalized growth

Nc1nc(OCc2ccccc2)c2[nH]cnc2n1
inactive: S. cerevisiae deletion strains, locus YAL040C, strain CLN3, hits give low values 0.994 | S. cerevisiae deletion strains, locus YCL061C, strain MRC1 (second series), hits give low values 1 | S. cerevisiae deletion strains, locus YDR363W, strain ESC2, hits give low values 1.02 | S. cerevisiae deletion strains, locus YER002W, strain NOP16, hits give low values 1 | [1] 1 | [2] 0.999 | S. cerevisiae deletion strains, locus YNL175C, strain NOP13, hits give low values 0.982 | S. cerevisiae deletion strains, locus YNL197C, strain WHI3, hits give low values 0.984 | S. cerevisiae deletion strains, locus YNL224C, strain SQS1, hits give low values 1.02 | S. cerevisiae deletion strains, locus YOR083W, strain WHI5 (second series), hits give low values 1.01

O=[N+]([O-])c1ccc(N2CCCCC2)nc1N1CCCCC1
inactive: [3] 0.967 | [4] 0.96 | [5] 0.978 | [6] 0.961 | [7] 0.95 | [8] 0.963 | S. cerevisiae deletion strains, locus YGR229C, strain SMI1, hits give low values 0.961 | [10] 0.943 | [11] 0.954 | [12] 0.977 | [13] 0.914 | [15] 0.954 | [18] 0.9 | [1] 0.95 | [20] 0.906 | [22] 0.89 | [23] 0.908
active: [9] 0.587 | [14] 0.581 | [16] 0.568 | [17] 0.59 | [19] 0.944 | [2] 0.909 | [21] 0.921 | [24] 0.803 | [25] 0.587

O=[N+]([O-])c1cc(C(F)(F)F)c(N2CCCCC2)cc1N1CCCCC1
inactive: [3] 0.996 | [4] 0.994 | [5] 1.03 | [6] 1.01 | [7] 0.967 | [8] 1.01 | [9] 1.01 | [10] 0.98 | [11] 0.977 | [12] 1.01 | [13] 0.996 | [14] 0.864 | [15] 0.974 | [16] 0.915 | [17] 0.972 | [18] 0.973 | [19] 0.983 | [1] 1.01 | S. cerevisiae deletion strains, locus YMR307W, strain GAS1, hits give low values 1.02 | [2] 1.03 | [20] 1.03 | [21] 0.989 | [22] 0.989 | [23] 0.978 | [24] 1.02 | [25] 0.977 | S. cerevisiae strains, strain wild type, hits give low values 0.992

CCCCC/C=C/CCC(=O)N[C@H]1[C@H](Oc2c3cc4cc2Oc2ccc(cc2Cl)[C@@H](O[C@@H]2O[C@H](CO)[C@@H](O)[C@H](O)[C@H]2NC(C)=O)[C@@H]2NC(=O)[C@H](NC(=O)[C@@H]4NC(=O)[C@H]4NC(=O)C(Cc5ccc(c(Cl)c5)O3)NC(=O)[C@H](N)c3ccc(O)c(c3)Oc3cc(O)cc4c3)c3ccc(O)c(c3)-c3c(OC4O[C@H](CO)[C@@H](O)[C@H](O)[C@@H]4O)cc(O)cc3[C@@H](C(=O)O)NC2=O)O[C@H](CO)[C@@H](O)[C@@H]1O (stereo partly drawn)
inactive: S. cerevisiae deletion strains, locus YAL021C, strain ccr4, hits give low values 1 | S. cerevisiae deletion strains, locus YAL026C, strain drs2, hits give low values 1 | S. cerevisiae deletion strains, locus YAL030W, strain snc1, hits give low values 0.995 | S. cerevisiae deletion strains, locus YBL061C, strain skt5, hits give low values 0.987 | S. cerevisiae deletion strains, locus YBR009C, strain hhf1, hits give low values 0.996 | S. cerevisiae deletion strains, locus YBR023C, strain chs3, hits give low values 0.998 | S. cerevisiae deletion strains, locus YBR171W, strain sec66, hits give low values 1 | S. cerevisiae deletion strains, locus YBR231C, strain swc5, hits give low values 0.991 | S. cerevisiae deletion strains, locus YBR279W, strain paf1, hits give low values 0.997 | S. cerevisiae deletion strains, locus YCL011C, strain gbp2, hits give low values 1.01 | S. cerevisiae deletion strains, locus YCL016C, strain dcc1, hits give low values 0.995 | S. cerevisiae deletion strains, locus YCL061C, strain MRC1, hits give low values 0.999 | S. cerevisiae deletion strains, locus YCL069W, strain vba3, hits give low values 0.996 | S. cerevisiae deletion strains, locus YCR088W, strain abp1, hits give low values 1.01 | S. cerevisiae deletion strains, locus YDL005C, strain med2, hits give low values 0.995 | S. cerevisiae deletion strains, locus YDL040C, strain nat1, hits give low values 1 | S. cerevisiae deletion strains, locus YDR001C, strain nth1, hits give low values 1 | S. cerevisiae deletion strains, locus YDR069C, strain doa4, hits give low values 1 | S. cerevisiae deletion strains, locus YDR137W, strain rgp1, hits give low values 1.01 | S. cerevisiae deletion strains, locus YDR159W, strain sac3, hits give low values 0.977 | S. cerevisiae deletion strains, locus YDR195W, strain ref2 0.918 | S. cerevisiae deletion strains, locus YDR297W, strain sur2, hits give low values 0.998 | S. cerevisiae deletion strains, locus YDR334W, strain swr1, hits give low values 1.01 | S. cerevisiae deletion strains, locus YDR335W, strain msn5, hits give low values 0.998 | S. cerevisiae deletion strains, locus YDR392W, strain spt3, hits give low values 0.967 | S. cerevisiae deletion strains, locus YEL003W, strain gim4, hits give low values 0.989 | S. cerevisiae deletion strains, locus YEL037C, strain rad23, hits give low values 1.05 | S. cerevisiae deletion strains, locus YEL061C, strain CIN8 (second series), hits give low values 0.999 | S. cerevisiae deletion strains, locus YER015W, strain faa2, hits give low values 0.999 | S. cerevisiae deletion strains, locus YER016W, strain bim1, hits give low values 1.01 | S. cerevisiae deletion strains, locus YER111C, strain swi4, hits give low values 0.987 | S. cerevisiae deletion strains, locus YER155C, strain BEM2 (second series), hits give low values 1.01 | S. cerevisiae deletion strains, locus YFR010W, strain ubp6, hits give low values 1.03 | S. cerevisiae deletion strains, locus YGL167C, strain pmr1, hits give low values 0.993 | S. cerevisiae deletion strains, locus YGL173C, strain kem1, hits give low values 0.994 | S. cerevisiae deletion strains, locus YGL227W, strain vid30, hits give low values 1 | S. cerevisiae deletion strains, locus YGL240W, strain doc1, hits give low values 0.973 | S. cerevisiae deletion strains, locus YGL253W, strain hxk2, hits give low values 1 | S. cerevisiae deletion strains, locus YHR013C, strain ard1, hits give low values 0.981 | S. cerevisiae deletion strains, locus YHR027C, strain rpn1, hits give low values 1 | [9] 0.964 | S. cerevisiae deletion strains, locus YHR079C, strain IRE1, hits give low values 0.956 | S. cerevisiae deletion strains, locus YHR142W, strain chs7, hits give low values 1.03 | S. cerevisiae deletion strains, locus YJL092W, strain hpr5, hits give low values 1 | S. cerevisiae deletion strains, locus YJL095W, strain BCK1 (second series), hits give low values 1 | S. cerevisiae deletion strains, locus YJL095W, strain BCK1, hits give low values 0.956 | S. cerevisiae deletion strains, locus YJL115W, strain asf1, hits give low values 0.996 | S. cerevisiae deletion strains, locus YJL129C, strain trk1, hits give low values 1 | S. cerevisiae deletion strains, locus YJL154C, strain vps35, hits give low values 1.01 | S. cerevisiae deletion strains, locus YJL164C, strain tpk1, hits give low values 1.01 | S. cerevisiae deletion strains, locus YJL166W, strain qcr8, hits give low values 0.993 | [11] 1 | S. cerevisiae deletion strains, locus YJR066W, strain TOR1, hits give low values 0.935 | S. cerevisiae deletion strains, locus YKL160W, strain elf1, hits give low values 0.995 | S. cerevisiae deletion strains, locus YKR026C, strain gcn3, hits give low values 0.99 | S. cerevisiae deletion strains, locus YKR091W, strain srl3, hits give low values 0.996 | S. cerevisiae deletion strains, locus YLL001W, strain dnm1, hits give low values 1.02 | S. cerevisiae deletion strains, locus YLL026W, hits give low values 0.996 | S. cerevisiae deletion strains, locus YLL041C, strain sdh2, hits give low values 1 | S. cerevisiae deletion strains, locus YLR027C, strain aat2, hits give low values 1.01 | S. cerevisiae deletion strains, locus YLR113W, strain HOG1, hits give low values 0.942 | S. cerevisiae deletion strains, locus YLR221C, strain rsa3, hits give low values 1.01 | S. cerevisiae deletion strains, locus YLR258W, strain gsy2, hits give low values 1.01 | S. cerevisiae deletion strains, locus YLR262C, strain YPT6 (second series), hits give low values 1.01 | S. cerevisiae deletion strains, locus YLR320W, strain mms22, hits give low values 0.988 | S. cerevisiae deletion strains, locus YLR342W, strain FKS1, hits give low values 0.988 | S. cerevisiae deletion strains, locus YLR357W, strain rsc2, hits give low values 1 | S. cerevisiae deletion strains, locus YLR370C, strain arc18, hits give low values 1 | S. cerevisiae deletion strains, locus YLR384C, strain iki3, hits give low values 1 | S. cerevisiae deletion strains, locus YML120C, strain ndi1, hits give low values 1.01 | S. cerevisiae deletion strains, locus YMR058W, strain fet3, hits give low values 1 | S. cerevisiae deletion strains, locus YMR125W, strain sto1, hits give low values 1.01 | S. cerevisiae deletion strains, locus YMR129W, hits give low values 0.998 | S. cerevisiae deletion strains, locus YMR205C, strain PFK2, hits give low values 0.993 | S. cerevisiae deletion strains, locus YMR231W, strain pep5, hits give low values 0.991 | S. cerevisiae deletion strains, locus YNL071W, strain lat1, hits give low values 1 | S. cerevisiae deletion strains, locus YNL183C, strain NPR1, hits give low values 0.936 | S. cerevisiae deletion strains, locus YNL209W, strain ssb2, hits give low values 1 | S. cerevisiae deletion strains, locus YNL248C, strain rpa49, hits give low values 1.01 | S. cerevisiae deletion strains, locus YNL322C, strain KRE1 (second series), hits give low values 0.991 | S. cerevisiae deletion strains, locus YNR049C, strain mso1, hits give low values 1.01 | S. cerevisiae deletion strains, locus YOR001W, strain rrp6, hits give low values 1.01 | S. cerevisiae deletion strains, locus YOR070C, strain gyp1, hits give low values 1.02 | S. cerevisiae deletion strains, locus YOR080W, strain dia2, hits give low values 0.98 | S. cerevisiae deletion strains, locus YOR083W, strain WHI5, hits give low values 1 | S. cerevisiae deletion strains, locus YOR106W, strain vam3, hits give low values 1.02 | S. cerevisiae deletion strains, locus YOR231W, strain MKK1, hits give low values 0.961 | S. cerevisiae deletion strains, locus YOR265W, strain rbl2, hits give low values 1 | S. cerevisiae deletion strains, locus YOR270C, strain vph1, hits give low values 0.993 | S. cerevisiae deletion strains, locus YOR290C, strain snf2, hits give low values 1.01 | S. cerevisiae deletion strains, locus YPL051W, strain arl3, hits give low values 1.01 | S. cerevisiae deletion strains, locus YPL078C, strain atp4, hits give low values 0.999 | S. cerevisiae deletion strains, locus YPL106C, strain sse1, hits give low values 0.971 | S. cerevisiae deletion strains, locus YPL240C, strain hsp82, hits give low values 0.999 | S. cerevisiae deletion strains, locus YPL256C, strain CLN2, hits give low values 0.946
